The values that follow come from PMC12864922, “TDP-43 directly inhibits mRNA accumulation in neurites through modulation of mRNA stability”.

Sequences and labels used below:
B1: ENSMUSG00000031028.156|Tub (ssRNA)
RNA: GGGAGUUCUACAGUCCGACGAUCGCUUCGAUAUCCGCAUGCUAAGCUCCCAUUAUUGCCAGCAUGCCAUGAUCAGUGAGGGCUGUGUGCCAUGCUUAGGGGGAUGGCGCAGGGUGAGGGGAGCAGAGGAUAUUUUAGGGCCACAAGAGCUCAGAGGUAGCGGACCUCUGUGUGGUUCACCAACAGCAAUGCUGAUCCCUGAGUAUAGGGCACAUGUCUCUUGGUUACCUCACUGGUUAAUGGCAGAGUUGAGAACCUCAAAUUCUUUUGUUCCUACUGUUGCCCAGAAACUAGACUCUCUGACCUCUUGCGGUCGCACUAGUGUGGAAUUCUCGGGUGUCAAGG
B2: ENSMUSG00000031028.651|Tub (ssRNA)
RNA: GGGAGUUCUACAGUCCGACGAUCGCUUCGAUAUCCGCAUGCUAGCUGAAAUGUAGAGUGUUCUAUAGAGCAUCUCAGUAGCAUAGAAGGAGAAGCCCAGCUCCAACCUCCUGGACCCCAUACUGGUGACCAGCUUGGUGAGGACAGGCAAAAUUUCUCUAGCUGAGAGCACACUUAGCCAGUUUUCACGCCUAGAACAUAUAUGUCGAUUUGCACAUGAUUGUCUUUUCCUAUUUUGGAGUGGUCAGACAUUUUAUUUUUGUUCAAAAUUAUCUGGAGUUUUAGACAAACUUGCAAAACUGUGCUCUUGCGGUCGCACUAGUGUGGAAUUCUCGGGUGUCAAGG
B3: ENSMUSG00000090935.711|Synj2bp (ssRNA)
RNA: GGGAGUUCUACAGUCCGACGAUCGCUUCGAUAUCCGCAUGCUAAAGAACUGGGCUAAGUCCAGAGCUCUGCUCUCUGAGCAUCUGCCCCAGAUACAGAGGCAGAGUAUGAAGUGGAACAUUGUUUUAUUCCUAGGUGCUCAGGACAGACUGAUCAACCUCCAGUAACAUAUGUGGUUAGUAAGUGCUUCAGCUUGUGUAGCCAUUAAUAACCAAGUCAUAGGAUUGUGAAUCUAAAAUACUCCUGGGUAAAAUUUGUAUUAGAAUGGAAAAAAAAAUGAGGGUCAGAAAGGUGAGCUAACUUCCUCUUGCGGUCGCACUAGUGUGGAAUUCUCGGGUGUCAAGG
B4: ENSMUSG00000029636.217|Wasf3|154:158;247:254 (ssRNA)
RNA: GGGAGUUCUACAGUCCGACGAUCGCUUCGAUAUCCGCAUGCUAAUAAGUCUGUGAUAUCCGCAGGCUUGGGUUACAGGGAGGACCUUGCAGAGGGACCAGGACACUGCCUUCCCUUAGGUGCAUUAUUUACGUGGCCUGCAGCUCUUAAUAUCUCUCACUGUUUAUGAAAAGAAAGAUUCAGAUCCGGGGUGACAUACACACAGUUGACAGGGAAUGCCUGUGGGAUAAUUAAAAAUGGUUUUUGCUCAUGAGUUUGGGAUGUCACCCAGCCGCCCACAUCGCCUGCUAACACACACGACGCCCUCUUGCGGUCGCACUAGUGUGGAAUUCUCGGGUGUCAAGG
B5: ENSMUSG00000031028.206|Tub (ssRNA)
RNA: GGGAGUUCUACAGUCCGACGAUCGCUUCGAUAUCCGCAUGCUACCAGAGAUGAAACCCCUCCGAGUUAAUGUAUAAGGUUGGAAACCUUUCAGUAGGGAAUCAGGCAGUUCCCUGUUGAAAGUUGUCUGAGUUUUUGCACACCAUUCUGAUCUGAUGUGGCCUGUGCCUGGCUCCUCUAUGAGGACUUCGAGCUGUGCACAGACCUUAGCAGGACCACUGCACACUUUGUGUCUGUGUGACAGGCAGCCCAAGGGUUCUGGGGCUGGGCUUGGACACGCCCUCCAUUGGGAUGGCACCACUCACUCUUGCGGUCGCACUAGUGUGGAAUUCUCGGGUGUCAAGG
B6: ENSMUSG00000058297.231|Spock2 (ssRNA)
RNA: GGGAGUUCUACAGUCCGACGAUCGCUUCGAUAUCCGCAUGCUAAACCAUGCCCCAGACUCUAUUUAAAGCCCUAUAGCAUAUAUGAAUAGAGAACGGUGUAUCUAUCAGAGGGGACCACACUGAGCAGCUAGGCCCUGAUGCCAUGCCUCAGCACGCCCUCAGACCUCCAGGCCGGGUGGAAGGGGCUUUUACCCAGAUGUCCUGUGGGGUUUUGUGUGUCUAUUGCUCCCCACUUCCCCCUCUCAAAGGAAAUUUCCUUGAUAUAUUUGAUGAAGAAUUCCUUACCUGGGCCUCUGAUACCCCUCUUGCGGUCGCACUAGUGUGGAAUUCUCGGGUGUCAAGG
B7: ENSMUSG00000061578.43|Ksr2|85:91;96:100 (ssRNA)
RNA: GGGAGUUCUACAGUCCGACGAUCGCUUCGAUAUCCGCAUGCUAAGCCACAGACUGAGCACACCACCUCGGACUGUGGAGACCAAGACACAUGCCCAGUGGGCAGACUCAGACUCACACGCUGGACCACACACACCGCAACACACUACACAUGGACAGGGCCAACUGCUAUCCUUCUGCCUGGACGAGCCAGCUGUGGAGUGUCCCAGCUGUGCUAUCCUGGAACACAGAACCAGGAUGGAACCAGAAACAAUACACCUGCUCCGUUGUCAAGGCUUCUAGGCCAAGGUCAGGGUAGGGAGGUGCUCUUGCGGUCGCACUAGUGUGGAAUUCUCGGGUGUCAAGG
B8: ENSMUSG00000029636.220|Wasf3 (ssRNA)
RNA: GGGAGUUCUACAGUCCGACGAUCGCUUCGAUAUCCGCAUGCUACAGGCUUGGGUUACAGGGAGGACCUUGCAGAGGGACCAGGACACUGCCUUCCCUUAGGUGCAUUAUUUACGUGGCCUGCAGCUCUUAAUAUCUCUCACUGUUUAUGAAAAGAAAGAUUCAGAUCCGGGGUGACAUUGUGUCAGUUGACAGGGAAUGCCUGUGGGAUAAUUAAAAAUGGUUUUUGCUCAUGAGUUUGGGAUGUCACCCAGCCGCCCACAUCGCCUGCUAUGUGUGUGGACGCCUGUCCGCUUGGCCAGCUACUCUUGCGGUCGCACUAGUGUGGAAUUCUCGGGUGUCAAGG
B9: ENSMUSG00000029636.163|Wasf3 (ssRNA)
RNA: GGGAGUUCUACAGUCCGACGAUCGCUUCGAUAUCCGCAUGCUACAUGGAAGCUUGGCUUUAGCUGAGAGAUGCCACCAGCUGUUCACAACCCAUGGUGCUGUGGCUAGAUUCCUGCUCAGUCUCUCAAACAGGGCCACACCCCUCCUGAAGCACAGCUCUCUUCUCUCCUGUUGUCGGCACAUUUUCAAUUUUAAAAAGUACCUCACAAGAUAAACUUGAUUCAGCCAGUUGCCCGGGCAGAGACCUGACUUCCCCUCUCCUGCCCUGAUCCUUUUUACCAAAUGGCGAUUCCAUAGUCCUGGCUCUUGCGGUCGCACUAGUGUGGAAUUCUCGGGUGUCAAGG

Whole data set: some 9,900 sequences, median “r (bound/input frequency ratio)” near 0.7, cut for the highest 2% near 6.5. Shown is part of a subset that was picked to be rich in the highest values.

The target in the test is TDP-43 (Homo sapiens, UniProt Q13148 1-414). The experiment in a line: RNA Bind-n-Seq with designed 260-mer pool; 25 mM Tris-HCl, 150 mM KCl, 3 mM MgCl2, BSA (printed 500 mg/mL), 20 units/mL SUPERase IN; pH not stated; 500 nM RNA pool, 1 h, 4 C; TDP-43 5, 50, 500 nM; high values mean tight binding. The settings on record: protein: recombinant; tags: SBP (GST cleaved off with PreScission; pGEX-GST-SBP). In outline: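 In 25 mM Tris-HCl, 150 mM KCl, 3 mM MgCl2, BSA and SUPERase IN, 500 nM of an in vitro-transcribed 260-nt 3′ UTR oligo pool was incubated for 1 h at 4 °C with SBP-tagged TDP-43 (5, 50 or 500 nM) captured on streptavidin beads. RNA remaining after washes was biotin-eluted, reverse transcribed, PCR-amplified and sequenced. Binding, R, is the bound-sample abundance of each oligo, normalized to mapped reads, divided by its abundance in input. Each duplicate used a separate, independent protein batch.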
TDP-43, sequence (Q13148 whole entry): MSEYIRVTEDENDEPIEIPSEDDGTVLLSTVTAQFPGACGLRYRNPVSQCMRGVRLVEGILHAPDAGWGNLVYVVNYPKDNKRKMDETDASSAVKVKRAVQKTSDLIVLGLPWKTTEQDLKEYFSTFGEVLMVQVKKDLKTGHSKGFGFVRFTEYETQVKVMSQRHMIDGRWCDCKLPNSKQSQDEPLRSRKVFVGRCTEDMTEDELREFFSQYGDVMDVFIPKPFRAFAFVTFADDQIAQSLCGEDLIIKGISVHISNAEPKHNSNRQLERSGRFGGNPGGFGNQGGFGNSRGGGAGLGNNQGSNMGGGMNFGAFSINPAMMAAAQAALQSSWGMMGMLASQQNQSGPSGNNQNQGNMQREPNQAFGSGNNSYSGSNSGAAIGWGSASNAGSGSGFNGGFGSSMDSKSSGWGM
Regarding B1, the binding signal is 0.518 R (bound/input frequency ratio).

Turning to B2, the binding signal is 0.18 R (bound/input frequency ratio). Then B3, with 1.47 R (bound/input frequency ratio). Regarding B4, the binding signal was 1.49 R (bound/input frequency ratio). With B5 the figure was 1.26 R (bound/input frequency ratio); with B6, 0.453 R (bound/input frequency ratio). For the molecule B7, the binding signal is 0.525 R (bound/input frequency ratio). Then B8, with 3.17 R (bound/input frequency ratio); and B9, with 0.217 R (bound/input frequency ratio).
